Sampled rows, rich in hits. Any-hit rate of the full collection: about 1.8%.
TLR9-MyD88 inh: inhibitors of TLR9-MyD88 association in cells, primary screen, cell-based, CHO, BLA complementation, fluorescence; Toll-like receptor 9 (Homo sapiens) + Myeloid differentiation primary response protein …; CCF4 FRET ratio; inhibition, % at 4.98 µM; 0.21% of 340,000 active; AID 504734, 2011;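 active means inhibition above the mean over all tested compounds plus 3 SD, cut at about 21% in these data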;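 further: 0% = DMSO only wells and 100% = clavulanate BLA inhibitor control wells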
Rtt109 Vps75: inhibitors of C. albicans Rtt109/Vps75 HAT, primary screen, biochemical, ThioGlo CoA-SH fluorescence, plate reader. inhibition, % at 34.9 µM. 0.16% of 330,000 active. purified Rtt109/Vps75, 4 h;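 active means inhibition of at least 50% in every replicate; inconclusive means best replicate reaches 50% inhibition but some replicates fall short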
Target sequence (Q5AAJ8 whole entry, looked up): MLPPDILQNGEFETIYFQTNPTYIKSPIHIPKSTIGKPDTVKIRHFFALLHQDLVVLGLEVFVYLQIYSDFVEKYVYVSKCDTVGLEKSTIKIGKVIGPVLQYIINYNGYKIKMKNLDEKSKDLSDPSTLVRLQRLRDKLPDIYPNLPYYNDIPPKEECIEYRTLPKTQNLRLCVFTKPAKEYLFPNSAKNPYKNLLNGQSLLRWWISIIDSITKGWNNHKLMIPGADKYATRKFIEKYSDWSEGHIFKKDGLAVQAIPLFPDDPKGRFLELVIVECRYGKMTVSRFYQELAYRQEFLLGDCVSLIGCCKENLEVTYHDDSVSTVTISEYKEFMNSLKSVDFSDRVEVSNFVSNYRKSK
TLR4-MyD88 BLA: inhibitors of TLR4-MyD88 association in cells, primary screen, cell-based, HeLa CL3-4, BLA complementation, FRET ratio | 0.18% of 200,000 active | HeLa CL3-4 TLR4/MyD88 BLA complementation | Toll-like receptor 4 (Homo sapiens) + Myeloid differentiation primary response protein … | inhibition, % at 8.4 µM; in the data active means inhibition above about 25%;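 further: 0% = vehicle and 100% = reference inhibitor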
m5-HT2A agonist: mouse Htr2a agonists via beta-arrestin recruitment, primary screen, cell-based, luminescence | 0.66% of 360,000 active | CHO-K1 mHTR2A beta-arrestin complementation; percent of 30 µM serotonin response | activation, % at 7.6 µM;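 active means activation above a run cutoff, the mean activation of all tested compounds plus 3 SD, cut at about 14% in these data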;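 further: 0% = plate median of compound wells and 100% = 30 µM serotonin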
LANA-H2A inh: blockers of LANA interaction with H2A/H2B – biochemical, FP readout, HTS, primary screen; 0.6% of 320,000 active; inhibition, % (test concentration not listed); cell-free LANA-H2A/H2B peptide, fluorescence polarization; AID 2629, 2010; in the data active means inhibition mostly above about 10%, no sharp cut-off; inactive means mostly below about 6.7%
NOD2 RIPK2 PPI: NOD2-RIPK2 binding disruptors in cells, primary screen, fluorescence, CHO cells, BLA complementation; Receptor-interacting serine/threonine-protein kinase 2 (Homo sapiens), O43353; CCF4 ratio; inhibition, % at 4.98 µM; 0.38% of 360,000 active; AID 624267, 2012; in the data active means inhibition above about 21%;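 further: 0% = vehicle only and 100% = reference blocker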
An asterisk follows results filed as active; ? = inconclusive; · = no result shown; + = active, no number; ! = repeats disagree.

SMILES | TLR9-MyD88 inh | Rtt109 Vps75 | TLR4-MyD88 BLA | m5-HT2A agonist | LANA-H2A inh | NOD2 RIPK2 PPI
COc1ccccc1CCn1cnc2c3cc(C)ccc3n(C)c2c1=O | 6 | 6 | -11 | 2 | 24* | 5
Cn1c(N)c(C(=O)COC(=O)/C=C/c2ccc(Cl)cc2)c(=O)n(C)c1=O | -8 | 6 | · | 9 | 92* | 8
Cc1ccc(N(CC2=NCCN2)c2cccc(O)c2)cc1 | -4 | -1 | -11 | -8 | 23*! | -18
CC(C)CN1C(=O)CSCC1(C)C(=O)Nc1ccc2c(c1)OCCO2 (stereo unspecified) | · | · | · | 4 | · | -17
C=CCOc1ccc(/C(O)=C2\C(=O)C(=O)N(CCOC)C2c2cccnc2)cc1 (stereo unspecified) | 2 | 60* | 15 | 7 | -1 | -14
O=C(C1CCN(Cc2cn[nH]c2-c2ccc(F)cc2F)CC1)N1CCOCC1 | -6 | 2 | -4 | 3 | 1 | 1
CCCCCCN1CCN(C2CN(Cc3ccc(F)cc3)S(=O)(=O)C2)CC1 (stereo unspecified) | · | · | · | 1 | · | -1
COC(=O)c1cc(S(=O)(=O)Nc2ccc(C)cn2)c[nH]1 | -1 | -7 | · | 4 | -1 | 1
O=C(N/N=C/c1ccc(OCC(=O)N2CCCC2)cc1)C(=O)NC1CC1 | 3 | 15 | · | 0 | 26* | -5
NS(=O)(=O)c1ccc(CCNC(=O)CNC(=O)c2ccc(Br)o2)cc1 | 3 | -2 | · | 3 | 23* | -11
Cc1ccccc1CS(=O)(=O)Cc1ccc(C(=O)NCCc2ccccc2)o1 | 13 | 5 | · | -5 | 15* | 1
COc1ccc(NC(=O)CCc2nc3ccccc3s2)c(OC)c1 | -2 | 0 | 11 | 3 | 6 | -12
CCOc1ccc(C(=O)CCc2nc3ccccc3s2)cc1 | -1 | 3 | -12 | 21* | -4 | 1
CN1[C@@H]2CC(OC(=O)[C@H](CO)c3ccccc3)C[C@H]1[C@@H]1O[C@@H]12 (stereo partly specified) | -4 | 0 | 1 | 0 | 27*! | 3
CCCC1C2CN(C(C)C)CC=C2C(C#N)=C(N)C1(C#N)C#N (stereo unspecified) | -1 | -37 | -10 | 7 | 30* | -22
O=C1OC(CC(=O)N(Cc2nnc(-c3ccccc3Cl)o2)C2CC2)c2ccccc21 (stereo unspecified) | 4 | -2 | · | -2 | 20* | -15
C#CCOCCOCCOCCNc1nc(N2CCN(C(=O)CCCCCCCCCCNC(=O)[C@H]([C@@H](C)CC)n3cc(CCCCCN)nn3)CC2)nc(N2CCN(C(=O)CCCCCCCCCCNC(=O)[C@@H]([C@H](C)O)n3cc(C)nn3)CC2)n1 | 3 | 26 | · | 5 | -2 | 37*
COc1cccc(C2C(C(=O)c3sc(C)nc3C)=C(O)C(=O)N2CCN2CCOCC2)c1OC (stereo unspecified) | -7 | 0 | -2 | 5 | -6 | 5
COc1ccc(NC(=O)CN(C)C(=O)/C=C/c2ccc(S(=O)(=O)N3CCCCCC3)cc2)cc1 | -5 | -3 | · | -3 | 110* | -1
Cc1cccc(C)c1NC(=O)C(c1ccncc1)n1c(=O)c(-c2ccccc2)nc2ccccc21 (stereo unspecified) | · | · | · | -4 | · | -2
COc1ccc(CCN=C(N)NS(=O)(=O)c2ccc(OC)c(OC)c2)cc1OC | 1 | -5 | · | 4 | -12 | -8
CC(NC(=O)C(=O)NN=C1CCCCCCCCCCC1)c1ccccc1 (stereo unspecified) | -1 | -3 | 1 | -4 | 12* | 6
Cc1ccccc1Cn1ccc(NC(=O)c2cnn3c2NC(c2ccccc2)CC3C(F)(F)F)n1 (stereo unspecified) | 4 | -13 | 6 | 0 | + | 0
O=C(Cn1ncc(Cl)c(Cl)c1=O)c1ccc2c(c1)OCCO2 | 2 | 0 | · | 0 | -2 | 14
CCC(=O)NCCc1cc2cc(C)c(C)cc2[nH]c1=O | 1 | 4 | -6 | 12 | -2 | -11
SMILES | TLR9-MyD88 inh | Rtt109 Vps75 | TLR4-MyD88 BLA | m5-HT2A agonist | LANA-H2A inh | NOD2 RIPK2 PPI
Cc1ccc(S(=O)(=O)N2CCCCC2)cc1NC(=O)c1ccncc1 | -2 | 7 | · | 13 | · | -16
CN1CCN(C(=O)c2cc3c(C(F)(F)F)nn(C)c3s2)CC1 | 10 | -28 | 3 | -1 | 17* | -2
N#CC(=C=[N-])/C=C(\C(=O)c1ccccc1)[n+]1ccccc1 | 0 | -2 | · | 2 | 21* | -6
CCC1Cc2[nH]c(=S)[nH]c(=O)c2C(c2ccc(F)cc2)O1 (stereo unspecified) | · | · | · | 4 | · | 12
Cc1ccc(S(=O)(=O)N2CCCCC2C(=O)O)s1 (stereo unspecified) | 0 | 13 | -3 | -2 | -4 | -2
CC(=Cc1ccccc1)C(=O)c1ccccc1 | 0 | · | · | -7 | · | 5
CCCc1cnc(N2CCN(C(=O)c3ccc(F)cc3)CC2)nc1 | -2 | -2 | · | -4 | 2 | 3
Cc1cc(C)c2c(=O)n(CC(=O)Nc3cccc(Cl)c3C)sc2n1 | 8 | 150* | · | 0 | -1 | 18
O=C(Nc1ccc(CN2CCOCC2)cc1)c1ccc(-c2cccc([N+](=O)[O-])c2)o1 | 15 | 0 | · | -11 | 26* | -5
O=C(O)c1ccc(Nc2cc(Cl)c3nonc3c2[N+](=O)[O-])cc1 | 10 | 28 | 11 | 6 | 4 | -2
Oc1[nH]c2ccccc2c1N=Nc1ccccc1 | 1 | 7 | · | 6 | 16* | 8
COc1ccc(OCC(=O)Nc2ccc(S(=O)(=O)N3CCOCC3)cc2)cc1 | -6 | 0 | 1 | -4 | 28* | -7
CCCCNC(=O)C1c2ccccc2C(=O)N(c2ccc(OC)cc2)C1c1ccc(OC)cc1 (stereo unspecified) | -6 | 25 | -5 | 1 | -1 | 1
Cc1ccccc1-c1nnc(SCC(=O)N(C)c2c(N)n(Cc3ccccc3)c(=O)[nH]c2=O)n1C | 5 | -7 | · | -7 | 8 | -5
O=C(Cn1cc([N+](=O)[O-])cn1)N1CCc2ccccc21 | -12 | 12 | 3 | 16* | -4 | -17
Cc1c(NC(=O)c2cc(-c3cccs3)on2)c(=O)n(-c2ccccc2)n1C | -3 | -3 | -12 | 3 | 175* | 2
Cc1nn(C2CCS(=O)(=O)C2)c2nc(C3CC3)cc(C(=O)Nc3ccc(C(N)=O)cc3)c12 (stereo unspecified) | -4 | 50* | · | 11 | · | -17
CCCCNC(=O)CN1C(=O)CSc2ccc(S(=O)(=O)N3CCOCC3)cc21 | 3 | · | · | 5 | · | 5
Cc1ccc(SCc2cc(=O)[nH]c(N3CCOCC3)n2)cc1 | -5 | 2 | -15 | -2 | 17* | 10
